Activity calls are given as the source filed them.
Columns and labels:
[1] = E. coli DRC41 culture turbidity changes, primary screen, E. coli filamentation inducer project, strain DRC41, OD650, 48 h (AID 1152);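 further: E. coli MC1000 strain DRC41 lacking acrAB efflux pump and sulA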; conditions: E. coli DRC41 (acrAB sulA), higher = more signal, called active from +8 up or from −8 down
[2] = small-molecule binders of probe aLefty1, primary screen, biochemical, small-molecule microarray, 635/667 nm fluorescence (AID 1153); conditions: higher = more signal;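 further: score merges spot fluorescence with signal-to-noise ratio from the scanned slide images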
[3] = PSAC antagonists in infected red cells, primary screen, cell-based, P. falciparum Indochina, OD700, 1 h (AID 1154); conditions: P. falciparum Indochina infected RBC osmotic lysis, higher = more signal, called active from +8 up or from −8 down
[4] = PSAC antagonists in infected red cells, primary screen, cell-based, P. falciparum Indochina, OD700, 2 h (AID 1155);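 further: lysis reports solute entry through the parasite surface anion channel PSAC; channel blockers reduce lysis of infected cells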; conditions: P. falciparum Indochina infected erythrocytes, osmotic lysis OD700; higher = more signal, called active from +8 up or from −8 down
[5] = osmotic lysis modulators in infected erythrocytes, primary screen, PSAC antagonist project, cell-based, P. falciparum Indochina, OD700, 3 h (AID 1156); conditions: higher = more signal, called active from +8 up or from −8 down
[6] = PSAC antagonists in infected red cells, primary screen, cell-based, P. falciparum Indochina, OD700, 18 h (AID 1157); conditions: P. falciparum Indochina infected erythrocytes, osmotic lysis OD700, 18 h; higher = more signal, called active from +8 up or from −8 down
[7] = modulators of S6 phosphorylation in cells, primary screen, cell-based, A549, cytoblot, luminescence, serum-stimulated (AID 1158); conditions: A549 phospho-S6 cytoblot, 5 h, higher = more signal;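 further: serum-stimulated A549 lung adenocarcinoma cells; signal is phosphorylated S6 detected by cytoblot immunostaining with HRP secondary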
[8] = target: NADPH oxidase 2 (Homo sapiens) (UniProt P04839); experiment: NOX2-dependent H2O2 signal modulators, primary screen, NOX inhibitor project, cell-based, HEK293-NOX2, PMA-stimulated, Amplex Red fluorescence (AID 1159); conditions: 45 min, higher = more signal, called active from +8 up or from −8 down; further: test concentration not given here
Chain of NADPH oxidase 2 (Homo sapiens) (P04839 whole entry, looked up): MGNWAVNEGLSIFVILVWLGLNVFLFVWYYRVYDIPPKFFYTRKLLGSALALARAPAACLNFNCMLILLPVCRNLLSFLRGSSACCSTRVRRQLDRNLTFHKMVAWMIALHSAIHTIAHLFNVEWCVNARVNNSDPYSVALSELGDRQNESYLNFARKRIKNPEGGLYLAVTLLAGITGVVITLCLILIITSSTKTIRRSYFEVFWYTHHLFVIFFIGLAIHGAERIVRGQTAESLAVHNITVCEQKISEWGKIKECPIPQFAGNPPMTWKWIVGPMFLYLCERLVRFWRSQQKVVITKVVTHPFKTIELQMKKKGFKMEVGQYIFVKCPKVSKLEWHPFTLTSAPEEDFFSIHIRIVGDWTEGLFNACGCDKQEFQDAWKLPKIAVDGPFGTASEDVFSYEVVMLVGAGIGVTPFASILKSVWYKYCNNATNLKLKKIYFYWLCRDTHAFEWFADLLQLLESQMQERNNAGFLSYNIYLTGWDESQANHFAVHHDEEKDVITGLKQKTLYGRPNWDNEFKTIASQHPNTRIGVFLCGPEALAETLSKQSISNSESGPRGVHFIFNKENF

[9] = target: NADPH oxidase 4 (Homo sapiens) (UniProt Q9NPH5); experiment: NOX4-dependent H2O2 signal modulators, primary screen, NOX inhibitor project, cell-based, HEK293-NOX4, tetracycline-induced, Amplex Red fluorescence (AID 1160); conditions: 45 min, higher = more signal, called active from +8 up or from −8 down
Chain of NADPH oxidase 4 (Homo sapiens) (Q9NPH5 whole entry, looked up): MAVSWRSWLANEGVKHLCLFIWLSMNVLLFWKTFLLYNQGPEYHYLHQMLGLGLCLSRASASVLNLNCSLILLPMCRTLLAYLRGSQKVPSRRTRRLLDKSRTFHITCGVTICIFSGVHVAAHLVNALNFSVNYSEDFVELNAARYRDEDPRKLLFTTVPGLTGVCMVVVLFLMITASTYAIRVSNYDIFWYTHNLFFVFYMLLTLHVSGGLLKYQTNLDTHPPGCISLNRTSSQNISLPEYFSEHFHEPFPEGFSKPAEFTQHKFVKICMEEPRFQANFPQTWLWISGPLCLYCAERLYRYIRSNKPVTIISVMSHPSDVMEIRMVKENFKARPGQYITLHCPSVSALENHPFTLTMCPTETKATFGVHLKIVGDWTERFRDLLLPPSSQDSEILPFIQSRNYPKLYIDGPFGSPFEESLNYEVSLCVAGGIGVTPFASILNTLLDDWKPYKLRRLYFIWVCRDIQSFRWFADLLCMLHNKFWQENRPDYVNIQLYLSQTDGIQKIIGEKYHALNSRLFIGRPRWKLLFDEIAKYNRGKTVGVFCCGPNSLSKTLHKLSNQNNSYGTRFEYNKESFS

[10] = target: NADPH oxidase 5 (Homo sapiens) (UniProt Q96PH1); experiment: NOX5-dependent H2O2 signal modulators, primary screen, NOX inhibitor project, cell-based, HEK293-NOX5, Amplex Red fluorescence (AID 1161); conditions: HEK293-NOX5, ionomycin, 45 min, higher = more signal
Chain of NADPH oxidase 5 (Homo sapiens) (Q96PH1 whole entry, looked up): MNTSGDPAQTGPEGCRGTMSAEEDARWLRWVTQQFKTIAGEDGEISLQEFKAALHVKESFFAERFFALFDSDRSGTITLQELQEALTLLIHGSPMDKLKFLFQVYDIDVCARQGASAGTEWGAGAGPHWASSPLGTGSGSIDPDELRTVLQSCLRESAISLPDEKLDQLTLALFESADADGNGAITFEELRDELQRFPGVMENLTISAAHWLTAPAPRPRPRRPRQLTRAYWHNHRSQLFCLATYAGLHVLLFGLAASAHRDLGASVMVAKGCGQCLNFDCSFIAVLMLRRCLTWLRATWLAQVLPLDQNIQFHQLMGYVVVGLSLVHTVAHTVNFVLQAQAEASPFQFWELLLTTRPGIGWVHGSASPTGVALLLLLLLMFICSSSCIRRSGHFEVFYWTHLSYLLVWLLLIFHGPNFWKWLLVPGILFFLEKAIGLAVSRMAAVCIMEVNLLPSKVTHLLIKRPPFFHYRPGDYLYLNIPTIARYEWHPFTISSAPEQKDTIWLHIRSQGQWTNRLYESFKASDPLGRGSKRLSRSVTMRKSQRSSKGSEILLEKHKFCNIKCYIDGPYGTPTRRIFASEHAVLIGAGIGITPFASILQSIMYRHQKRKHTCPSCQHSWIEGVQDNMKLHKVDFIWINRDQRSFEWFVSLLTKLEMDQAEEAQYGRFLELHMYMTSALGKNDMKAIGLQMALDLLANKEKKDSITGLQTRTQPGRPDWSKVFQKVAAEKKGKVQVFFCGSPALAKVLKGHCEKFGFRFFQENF

| Structure (SMILES) | z-score [1] | composite z-score [2] | z-score [3] | z-score [4] | z-score [5] | z-score [6] | z-score [7] | z-score [8] | z-score [9] | z-score [10] |
| --- | --- | --- | --- | --- | --- | --- | --- | --- | --- | --- |
| COC(=O)C1=CC(CCCO)=CC(c2ccc(CN3CCCC3)cc2)N(C)C=C1C(=O)OC (stereo not given) | 0.265 (inactive) | 0.212 | 1.77 (inactive) | 0.422 (inactive) | 0.587 (inactive) | 0.155 (inactive) | -0.387 | 0.452 (inactive) | 0.225 (inactive) | 0.463 |
| COc1ccc([Si](C)(C)[C@H]2[C@H](CC(=O)N3CCC[C@H]3CO)O[C@@]3(C(=O)N(C)c4c(Br)cc(C)cc43)[C@@H]2C)cc1 | -0.437 (inactive) | 1 | 2.11 (inactive) | 0.179 (inactive) | -0.192 (inactive) | 0.62 (inactive) | 0.488 | 0.951 (inactive) | 0.657 (inactive) | 3.04 |
| COC(=O)C(CC#Cc1ccc2c(c1)[C@]1(C(=O)N2)[C@H](C(=O)NC[C@H](O)c2ccccc2)[C@H]2C(=O)O[C@H](c3ccccc3)[C@H](c3ccccc3)N2[C@@H]1c1ccc(O)cc1)C(=O)OC | -1.21 (inactive) | -0.445 | 1.44 (inactive) | 0.21 (inactive) | -0.506 (inactive) | -0.0801 (inactive) | -0.0784 | 1.4 (inactive) | 0.691 (inactive) | 1.33 |
| CC(=O)NCCCC[C@@H]1NC(=O)[C@H]2C[C@@H](C(=O)O)[C@@H](c3cccc(OCCO)c3)N2C1=O | -0.442 (inactive) | 0.189 | 1.15 (inactive) | 0.821 (inactive) | -1.42 (inactive) | 0.253 (inactive) | 0.435 | 0.956 (inactive) | 0.197 (inactive) | -0.0358 |
| CC1C2C(CCCO)=CC(C3C(=O)N(C)C(=O)C23)N1Cc1cccc(OC(F)(F)F)c1 (stereo not given) | 0.337 (inactive) | -0.0083 | 1.38 (inactive) | 0.938 (inactive) | 1.07 (inactive) | 0.528 (inactive) | 1.04 | 0.733 (inactive) | -0.702 (inactive) | 0.455 |
| COc1ccc(CCNC(=O)[C@@H]2c3ccccc3C(=O)N(Cc3cc(F)cc(C(F)(F)F)c3)[C@H]2c2ccc(CO)cc2)cc1 | 0.799 (inactive) | 0.659 | 3.5 (inactive) | 0.69 (inactive) | 0.563 (inactive) | 0.0614 (inactive) | -0.155 | -2.4 (inactive) | -0.0983 (inactive) | -2.21 |
| Cc1ccc(S[C@]2(C(=O)NCc3ccccc3)CC(=O)N(Cc3ccccc3Cl)[C@@H]2c2ccc(CO)cc2)cc1 | -0.71 (inactive) | -0.0536 | 3.22 (inactive) | 0.328 (inactive) | 2.98 (inactive) | 0.254 (inactive) | -0.121 | -0.703 (inactive) | -0.666 (inactive) | -0.778 |
| CCc1cccc(NC(=O)O[C@H]2[C@H](OC(=O)Nc3ccccc3-c3ccccc3)[C@H](OC(=O)Nc3ccccc3-c3ccccc3)[C@@H](OC)O[C@@H]2CO)c1 | -1.98 (inactive) | 0.0442 | 3.88 (inactive) | 1.84 (inactive) | 0.17 (inactive) | 1.77 (inactive) | 0.371 | -3.06 (inactive) | -0.477 (inactive) | -1.01 |
| COC(=O)C(CC#Cc1ccc2c(c1)[C@]1(C(=O)N2)[C@H](c2ccc(OCCO)cc2)N2[C@H](c3ccccc3)[C@H](c3ccccc3)OC(=O)[C@H]2[C@@H]1C(N)=O)C(=O)OC | -0.763 (inactive) | 0.0319 | 3.9 (inactive) | 1.36 (inactive) | -0.623 (inactive) | 0.615 (inactive) | -0.359 | 1.56 (inactive) | 0.784 (inactive) | 0.345 |
| C=CC[C@]1(C(=O)NCCN2CCOCC2)N=C(c2ccc(OCCCO)cc2)O[C@H]1c1ccccc1 | -0.151 (inactive) | 0.296 | 4.72 (inactive) | 0.644 (inactive) | 0.168 (inactive) | 0.275 (inactive) | -0.45 | 0.0905 (inactive) | -0.0559 (inactive) | 0.115 |
| COC(=O)[C@@]1(Cc2ccc(OC)cc2)[C@@H]2[C@@H](CC(=O)[C@H]2CC(=O)C(=O)N(C)C)CN1C(=O)c1ccccc1 | -0.715 (inactive) | 2.12 | 2.94 (inactive) | 1.08 (inactive) | 0.63 (inactive) | 1.45 (inactive) | 0.58 | 0.337 (inactive) | 0.898 (inactive) | 0.427 |
| C=C[C@H](OC)[C@@H](O)c1ccc(OC)c(O)c1 | 0.169 (inactive) | -0.169 | -0.258 (inactive) | 0.352 (inactive) | -0.658 (inactive) | 0.207 (inactive) | -0.425 | -2.15 (inactive) | -0.986 (inactive) | -0.556 |
| C=C(C(=O)CC[C@@H](OC(=O)c1ccccc1-c1ccccc1C(=O)O)c1cccc(OCCO)c1)C(C)C | 0.272 (inactive) | 0.262 | 4.83 (inactive) | 0.407 (inactive) | 0.51 (inactive) | 0.233 (inactive) | -0.205 | 3.11 (inactive) | 1.06 (inactive) | -0.442 |
| COCCCNC(=O)[C@@]1(Cc2ccccc2I)c2ccccc2C(=O)N(Cc2ccccc2OC)[C@H]1c1ccc(CO)cc1 | 0.567 (inactive) | -0.164 | 10.1 (active) | 1.27 (inactive) | 1.73 (inactive) | 0.576 (inactive) | -0.0483 | -1.68 (inactive) | 0.642 (inactive) | -1.19 |
| COC(=O)C[C@H]1O[C@]2(C(=O)N(C)c3ccccc32)[C@@H](C)[C@@H]1[Si](C)(C)c1ccccc1 | -0.297 (inactive) | 0.151 | 1.48 (inactive) | 0.405 (inactive) | 1.1 (inactive) | 0.0591 (inactive) | 0.252 | 0.767 (inactive) | 0.176 (inactive) | -1.11 |
| COc1cc(Cc2cc3c(c(CCc4ccccc4)n2)[Si](C(C)C)(C(C)C)O[C@H]3c2ccccc2)cc(OC)c1OC | -1.77 (inactive) | 0.101 | -0.436 (inactive) | 0.356 (inactive) | -3.89 (inactive) | 0.0416 (inactive) | -0.557 | 1.25 (inactive) | -2.98 (inactive) | -3.87 |
| C=CCNC(=O)[C@H]1[C@@H]2C(=O)O[C@@H](c3ccccc3)[C@@H](c3ccccc3)N2[C@@H](c2ccc(O)cc2)[C@]12C(=O)Nc1ccc(C#CCC(C(=O)OC)C(=O)OC)cc12 | 0.824 (inactive) | -0.188 | 8.47 (active) | 1.51 (inactive) | 0.416 (inactive) | 0.432 (inactive) | 0.0591 | 1.82 (inactive) | 0.194 (inactive) | 1.93 |
| CN1C(=O)C2C(C1=O)C1C=C(CCCO)C2C(C2CC2)N1C (stereo not given) | 0.667 (inactive) | -0.0683 | -0.452 (inactive) | -0.72 (inactive) | 0.139 (inactive) | -1.17 (inactive) | 1.82 | -0.0367 (inactive) | -0.274 (inactive) | 0.53 |
| CC[C@H]1C2=C3C(CC[C@H]4C(OCc5ccc(F)cc5C(F)(F)F)OC[C@](C)([C@@H]34)N(C(=O)OC(C)(C)C)C2)C(COC(C)=O)C1COC(C)=O (stereo not given in full) | -2.44 (inactive) | 0.713 | 0.408 (inactive) | -0.248 (inactive) | 0.483 (inactive) | 0.323 (inactive) | -0.772 | -1.05 (inactive) | -2.56 (inactive) | -1.43 |
| CC(C)C[C@@H]1NC(=O)[C@@H]2C[C@H](C(=O)NCCCCCNC(=O)CS)[C@H](c3ccc(O)cc3)N2C1=O | 2.03 (inactive) | 0.165 | 0.625 (inactive) | -0.37 (inactive) | 0.768 (inactive) | -0.73 (inactive) | 2.48 | -1.18 (inactive) | -1.35 (inactive) | -3.05 |
| CC(C)[Si](C#Cc1ccccc1)(O[C@H](c1ccccc1)c1cn(Cc2ccccc2)nn1)C(C)C | 1.57 (inactive) | -0.275 | 1.66 (inactive) | 1.53 (inactive) | -1.39 (inactive) | 0.554 (inactive) | 0.0866 | 0.789 (inactive) | -1.18 (inactive) | -2.98 |
| CO[C@H]1O[C@H](CO)[C@@H](OC(=O)CCc2ccccc2)[C@@H]2OC(=O)[C@@H](Cc3ccc4ccccc4c3)C/C=C/C[C@H](Cc3ccc4ccccc4c3)C(=O)O[C@@H]12 | 0.411 (inactive) | -0.949 | 2.85 (inactive) | -0.498 (inactive) | -1.88 (inactive) | -1.71 (inactive) | 0.795 | 1.5 (inactive) | -0.27 (inactive) | -0.995 |
| [N-]=[N+]=NCc1ccccc1[C@H]1OC(c2ccc(OCCCO)cc2)=N[C@@]1(CCS(=O)(=O)c1ccccc1)C(=O)NCCN1CCOCC1 | -0.265 (inactive) | 0.877 | 27.1 (active) | 13.2 (active) | 1.38 (inactive) | 1.99 (inactive) | -0.124 | 0.636 (inactive) | 1.33 (inactive) | 1.65 |
| CN1C(=O)C2C=CC(C(O)c3ccc([N+](=O)[O-])cc3)N(Nc3ccccc3)C2C1=O (stereo not given) | -1.93 (inactive) | 0.658 | 1.98 (inactive) | 1.36 (inactive) | 2.88 (inactive) | 1.44 (inactive) | -1.06 | -1.45 (inactive) | -5.03 (inactive) | -3.26 |
| COC(=O)C1(CC(C)C)C=C2C(=C(C)C(=O)C2C)CN1 (stereo not given) | -1.62 (inactive) | 1.59 | 0.71 (inactive) | -0.161 (inactive) | 0.396 (inactive) | 0.421 (inactive) | -0.164 | 0.425 (inactive) | -1.51 (inactive) | -2.83 |
